DT40 TDP1 CPT = DT40-hTDP1 cell growth loss with CPT; Potency, µM (highest dose often 46.2 µM), usual class: inhibitors; chicken DT40 Tdp1-/-;hTDP1 cells + 20 nM CPT, ATP luminescence, 48 h; 420,000 tested, 12% active; AID 686979; note: nearly all actives have a fitted effect of over 55% in size
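Chicken DT40 Tdp1-/- cells complemented with human TDP1, 400 cells/well, exposed to compounds plus 20 nM camptothecin for at least 48 h at 37 C; viability read as ATP content by CellTiter-Glo luminescence.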
HT1080 IDH1KD tx = kills HT-1080 cells with IDH1 knockdown; HT-1080 IDH1 knockdown viability, ATP luminescence, 48 h; Potency, µM (top dose mostly 46.1 µM), usual class: cytotoxic; 360,000 tested, 2% active
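% activity derives from luminescence (CellTiter-Glo), normalised to DMSO and no-cell wells. HT-1080-IDH1KD cells, 750/well, had 48 h compound exposure at 37 °C.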
DT40 TDP1 no CPT = qHTS for Inhibitors of human tyrosyl-DNA phosphodiesterase 1 (TDP1): qHTS in cells in absence of CPT; 420,000 tested, 15% active; Potency, µM (doses to about 46.2 µM), actives largely listed as inhibitors; DT40 Tdp1-/- hTDP1 cells, no CPT, ATP luminescence, 48 h; note: nearly all actives have a fitted effect of over 55% in size
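Growth kinetics read by CellTiter-Glo luminescence after ≥48 hr at 37 °C. Cells: DT40 Tdp1-/- stably carrying human TDP1, 400 per well, compound exposure in the absence of CPT (DMSO vehicle).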
IL1B secr inh = blocks inflammasome-driven IL-1 beta release; activity change, % at 57.5 µM; THP-1 LPS/ATP IL-1B secretion, AlphaLISA, 16 h; stronger effect = lower value; 360,000 tested, 4.7% active; AID 743279; in the data active = activity change below about -50%; inconclusive = mostly about -30% to -49%
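THP-1 cells pretreated 1 hr with compounds (up to 57.5 uM final), then stimulated with LPS (250 ng/mL final) plus ATP (1.25 mM final); secreted IL-1B measured by AlphaLISA after 16 hr, decreased signal indicating inhibition.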
HT1080-NT tox = kills 2HG-producing HT-1080-NT fibrosarcoma cells. HT-1080-NT fibrosarcoma viability, CellTiter-Glo ATP luminescence, 48 h. Potency, µM (series often up to 46.1 µM), actives largely listed as cytotoxic. 360,000 tested, 1.6% active;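 note: NT is the 2HG producing partner of a matched IDH1 knockdown line; nearly all actives have a fitted effect of over 55% in size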
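Compounds were tested in concentration-response format on HT-1080-NT cells for 48 hours at 37 degrees C. Cell viability came from CellTiter-Glo luminescence; curves were classified by r2, response magnitude and activity.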
ALOX12 inh = inhibitors of human 12S-lipoxygenase ALOX12; 580,000 tested, 1.1% active; AID 1671190; purified 12hLO, xylenol orange hydroperoxide absorbance; Potency, µM (top dose mostly 108 µM), usual class: inhibitors; P18054
Target sequence (P18054 whole entry, looked up): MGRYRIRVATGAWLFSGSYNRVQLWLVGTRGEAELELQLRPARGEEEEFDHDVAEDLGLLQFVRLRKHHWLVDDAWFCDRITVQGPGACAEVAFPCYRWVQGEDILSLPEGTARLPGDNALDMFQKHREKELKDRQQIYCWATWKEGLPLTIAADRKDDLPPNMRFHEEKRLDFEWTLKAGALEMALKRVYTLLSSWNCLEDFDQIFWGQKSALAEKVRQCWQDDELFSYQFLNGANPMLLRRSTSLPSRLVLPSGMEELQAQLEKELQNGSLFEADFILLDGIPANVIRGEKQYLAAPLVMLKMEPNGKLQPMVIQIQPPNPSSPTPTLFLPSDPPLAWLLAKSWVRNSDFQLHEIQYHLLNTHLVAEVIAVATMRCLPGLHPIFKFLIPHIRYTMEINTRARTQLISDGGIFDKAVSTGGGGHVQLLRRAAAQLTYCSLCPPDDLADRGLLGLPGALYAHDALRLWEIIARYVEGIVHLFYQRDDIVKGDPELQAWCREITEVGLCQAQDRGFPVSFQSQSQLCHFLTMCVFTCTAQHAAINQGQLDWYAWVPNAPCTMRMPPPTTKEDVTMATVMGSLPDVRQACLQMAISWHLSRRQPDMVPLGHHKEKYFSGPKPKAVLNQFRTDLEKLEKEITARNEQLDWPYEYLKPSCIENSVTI
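Purified human 12hLO (150 nM final) in 25 mM Hepes, 0.01% Triton X-100, pH 7.0 was preincubated 15 min at room temperature with compound. Then 40 uM arachidonic acid was added, 30 min. Hydroperoxide was read by Fe-XO absorbance ratio 573/405 nm.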
Each line names hits and unclear results; the compound was inactive in the other large screens. This is one part of a sample in which hits are shown more often than they occur. Unless noted, calls come from the whole dose curve; as a rule, active = well fitted curve in the direction sought with a large enough effect; inconclusive = small, poorly fitted or top-dose-only effect, or another doubt; inactive = no such curve, though single readings can be large; an effect the other way counts as inactive or inconclusive.

CCCCNC(=O)c1[nH]c(C)c(C(C)=O)c1C	none
CCOc1cc(CNCc2cc(OC)cc(OC)c2)ccc1OC	DT40 TDP1 CPT 13µM, HT1080 IDH1KD tx inconclusive, DT40 TDP1 no CPT 8.2µM, IL1B secr inh -58.2, HT1080-NT tox inconclusive, ALOX12 inh inconclusive
C/C(CC(=O)Nc1ccc(N(C)C)cc1)=N\NC(=O)c1ccc([N+](=O)[O-])cc1Cl	DT40 TDP1 CPT inconclusive, DT40 TDP1 no CPT 21µM
O=C1NC2(CCN(C(=O)c3ccccn3)CC2)COc2ccccc21	none (no result: DT40 TDP1 CPT, HT1080 IDH1KD tx, DT40 TDP1 no CPT, IL1B secr inh, HT1080-NT tox)
CN(C)CCOc1cccc(N)c1	none (no result: DT40 TDP1 CPT, HT1080 IDH1KD tx, DT40 TDP1 no CPT, IL1B secr inh, HT1080-NT tox)
COc1cccc(OC)c1	none (no result: DT40 TDP1 CPT, HT1080 IDH1KD tx, DT40 TDP1 no CPT, IL1B secr inh, HT1080-NT tox)
NC(N)=NCCCS(=O)(=O)Nc1ccc(Nc2c3ccccc3nc3cc([N+](=O)[O-])ccc23)cc1	DT40 TDP1 CPT 9.2µM, DT40 TDP1 no CPT 16µM, ALOX12 inh inconclusive
O=C(N[C@@H](Cc1ccccc1)C(=O)Nc1cccc(N2CCCC2=O)c1)c1cccs1	none (no result: DT40 TDP1 CPT, HT1080 IDH1KD tx, DT40 TDP1 no CPT, IL1B secr inh, HT1080-NT tox)
Cc1ccc2c(c1)-c1c(cnc3cc(-c4ccc(F)cc4)nn13)CO2	none (no result: HT1080 IDH1KD tx, IL1B secr inh, HT1080-NT tox)
COC(=O)c1ccc2nc(-c3ccc(OC)c(OC)c3)c(CC3CCCCC3)n2c1	DT40 TDP1 CPT inconclusive, DT40 TDP1 no CPT 18µM, ALOX12 inh inconclusive
COc1ccc(OC)c(C(=O)CC2(O)C(=O)N(Cc3ccccc3C)c3ccccc32)c1 (stereo unspecified)	DT40 TDP1 CPT 16µM, DT40 TDP1 no CPT 5.8µM (no result: HT1080 IDH1KD tx, IL1B secr inh, HT1080-NT tox)
COCc1cc(=O)[nH]c(SCCS(=O)(=O)c2ccc(Cl)cc2Cl)n1	DT40 TDP1 CPT 21µM, DT40 TDP1 no CPT inconclusive
CCc1nc2c(OCCC3CCCCC3)cccn2c1N(C)C(=O)c1ccc(C)cc1	DT40 TDP1 CPT 14.6µM, HT1080 IDH1KD tx inconclusive, DT40 TDP1 no CPT 14.6µM, IL1B secr inh -99.2, HT1080-NT tox inconclusive, ALOX12 inh 44.7µM
Cc1nnc(N2CCCC(C(=O)NCCc3ccccc3)C2)c2nn(-c3ccccc3)c(C)c12 (stereo unspecified)	DT40 TDP1 CPT inconclusive, DT40 TDP1 no CPT 18µM (no result: HT1080 IDH1KD tx, IL1B secr inh, HT1080-NT tox)
COc1cc([C@@H]2c3cc4c(cc3[C@@H](O[C@@H]3O[C@@H]5CO[C@@H](c6cccs6)O[C@@H]5[C@H](O)[C@@H]3O)[C@H]3COC(=O)[C@H]23)OCO4)cc(OC)c1O	none (no result: DT40 TDP1 CPT, HT1080 IDH1KD tx, DT40 TDP1 no CPT, IL1B secr inh, HT1080-NT tox)
COc1ccccc1CNc1nc(NCc2ccccc2F)c2sccc2n1	DT40 TDP1 CPT 2.91µM, HT1080 IDH1KD tx 20.6µM, DT40 TDP1 no CPT 4.11µM, IL1B secr inh -82.8, HT1080-NT tox 23.1µM (no result: ALOX12 inh)
O=C(CCc1ccccc1)N1CC=C(c2c[nH]c3ccccc23)CC1	none (no result: DT40 TDP1 CPT, HT1080 IDH1KD tx, DT40 TDP1 no CPT, IL1B secr inh, HT1080-NT tox)
Cc1cc(NC(=O)CN(C)CCOc2ccccc2)ccc1Br	DT40 TDP1 CPT 18.4µM, HT1080 IDH1KD tx inconclusive, DT40 TDP1 no CPT 18.4µM, IL1B secr inh -51.7, HT1080-NT tox inconclusive
CN(C)CCCN(Cc1ccccc1)C(=S)Nc1cccc(C(F)(F)F)c1	DT40 TDP1 CPT 15µM, DT40 TDP1 no CPT inconclusive, ALOX12 inh inconclusive
O=C(c1ccc(F)c(F)c1)N1CCC2(CC1)N=C(c1ccc(Cl)cc1)NO2	none (no result: DT40 TDP1 CPT, HT1080 IDH1KD tx, DT40 TDP1 no CPT, IL1B secr inh, HT1080-NT tox)
COc1cccc(Nc2nc(N)nc(C(F)(F)F)n2)c1	HT1080 IDH1KD tx inconclusive
CCc1noc2cc(-c3ccccc3)n(C)c(=O)c12	none (no result: DT40 TDP1 CPT, HT1080 IDH1KD tx, DT40 TDP1 no CPT, IL1B secr inh, HT1080-NT tox)
CCN1c2cc(C(=O)Nc3cccc(C#N)c3)ccc2C(=O)N2CCCCCC21 (stereo unspecified)	none (no result: DT40 TDP1 CPT, HT1080 IDH1KD tx, DT40 TDP1 no CPT, IL1B secr inh, HT1080-NT tox)
C/C(=N\NC(=S)NCc1ccccc1)C1CC1	none (no result: DT40 TDP1 CPT, HT1080 IDH1KD tx, DT40 TDP1 no CPT, IL1B secr inh, HT1080-NT tox)
COc1cccc(-c2nc(NC3CC3)c3ccccc3n2)c1	DT40 TDP1 CPT 16µM, DT40 TDP1 no CPT 21µM, ALOX12 inh inconclusive (no result: HT1080 IDH1KD tx, IL1B secr inh, HT1080-NT tox)
Nc1cc(-c2ccccc2)ccc1O	DT40 TDP1 no CPT inconclusive, ALOX12 inh inconclusive (no result: HT1080 IDH1KD tx, HT1080-NT tox)
CC(C)c1ccc(NC(=O)c2cc(F)c(F)cc2Cl)cc1	none (no result: DT40 TDP1 CPT, HT1080 IDH1KD tx, DT40 TDP1 no CPT, IL1B secr inh, HT1080-NT tox)
CC(=O)Oc1ccc(-c2cccc(C(=O)OCC(=O)Nc3ccccc3Oc3ccccc3)c2)cc1	HT1080 IDH1KD tx inconclusive, DT40 TDP1 no CPT 18µM, HT1080-NT tox inconclusive
CCCS(=O)(=O)N1CCC(Oc2ccccc2-c2nc(C3CC3)no2)C1 (stereo unspecified)	none (no result: DT40 TDP1 CPT, HT1080 IDH1KD tx, DT40 TDP1 no CPT, IL1B secr inh, HT1080-NT tox)
CN(c1ccccc1)S(=O)(=O)c1c(-c2cccc(F)c2)csc1C(=O)NCc1ccccc1	none (no result: DT40 TDP1 CPT, HT1080 IDH1KD tx, DT40 TDP1 no CPT, IL1B secr inh, HT1080-NT tox)

Assay outcomes as filed in PubChem BioAssay.
